Laboratory results published in the supplement of paper PMC10981050.
Where “and” joins values, the source holds several entries; their conditions need not be identical. Identical values can stand only once.

What was measured:
Test in all cases: cell viability relative to vehicle control; higher = less cytotoxic
Conditions in all cases: 10 µM
K562 = tested on: K562
Outline: (§1)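 CRISPR-edited mutant clones and isogenic wild-type clones from four leukaemia lines were screened against Selleck bioactive, kinase and epigenetic probe libraries, with identity-inconsistent compounds excluded. Each compound was acoustically dispensed at a single 10 µM dose into 384-well plates holding 2000 cells in 50 µL medium per well. After 48 h the supernatant was removed and CellTiter-Glo luminescence was read. Viability was expressed as percent of the on-plate vehicle control and analysed in Genedata Screener.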

MARIMO = tested on: MARIMO
Outline: as §1

MOLM14 = tested on: MOLM14
Outline: as §1

OCI-AML2 = tested on: OCI-AML2
Outline: as §1

Structure (SMILES) | cell viability (K562; SRSF2 genotype: SRSF2 P95H/wt) | cell viability (K562; SRSF2 genotype: SRSF2 wt/wt) [%] | cell viability (MARIMO; SRSF2 genotype: SRSF2 P95H/wt) [%] | cell viability (MARIMO; SRSF2 genotype: SRSF2 wt/wt) [%] | cell viability (MOLM14; SRSF2 genotype: SRSF2 P95H/wt) [%] | cell viability (MOLM14; SRSF2 genotype: SRSF2 wt/wt) [%] | cell viability (OCI-AML2; SRSF2 genotype: P95H/wt) [%] | cell viability (OCI-AML2; SRSF2 genotype: wt/wt) [%]
CC(C)=CCCC(C)(O)C1CCC2(C)C1C(O)CC1C3(C)CCC(O)C(C)(C)C3C(OC3OC(CO)C(O)C(O)C3O)CC12C [20(S)-Ginsenoside Rh1] | 103% and 105% | 101 | 106 | 110 | 102 | 106 | 107 | 115
Cn1cc(C2=C(c3cn(C4CCN(Cc5ccccn5)CC4)c4ccccc34)C(=O)NC2=O)c2ccccc21 | 91.5% and 86.9% | 91.3 | 93 | 101 | 76.9 | 91.3 | 110 | 111
Nc1nc(N)nc(N)n1 [Melamine] | 93% and 95.7% | 90 | 94.3 | 99 | 90.1 | 94.4 | 95.2 | 97.8
COc1cc(C(=O)O)cc(OC)c1OC [Gallic acid trimethyl ether] | 106% and 110% | 101 | 102 | 106 | 105 | 106 | 99.2 | 109
COc1ccc2c(c1)/C(=C/c1cnc[nH]1)C(=O)N2 | 91.8% and 96.2% | 88 | 33.7 | 39.8 | 22.1 | 3.31 | 15.4 | 24.6
C[C@](O)(COc1ccc(C#N)cc1)C(=O)Nc1ccc(C#N)c(C(F)(F)F)c1 | 90.6% and 94.9% | 97.9 | 98.7 | 94.2 | 94 | 96.7 | 99.4 | 93.4
CCCCC(C#N)(Cn1cncn1)c1ccc(Cl)cc1 (stereo not given) [Myclobutanil] | 105% and 99.5% | 100 | 97 | 109 | 93.9 | 108 | 92.3 | 98.1
c1cc2c(cc1[C@H]1OC[C@H]3[C@@H]1CO[C@H]3c1ccc3c(c1)OCO3)OCO2 [Asarinin] | 99.6% and 99.4% | 102 | 91.7 | 104 | 100 | 103 | 89.1 | 89.4
C=CC1CN2CCC1CC2C(O)c1ccnc2ccccc12 (stereo not given) [Cinchonine.cdx] | 98.1% and 107% | 102 | 105 | 105 | 95.8 | 104 | 120 | 99.7
CCC1=C[C@H]2CN3CCc4c([nH]c5ccccc45)[C@](C(=O)OC)(C2)[C@H]13 [Catharanthine] | 92.4% and 94% | 95.2 | 81 | 86.6 | 87.8 | 95.5 | 92 | 96.2
